This is an account of results in PubChem BioAssay (NCATS).

Several values for one entry are separate records, joined by “and”; a condition that tells them apart may be missing. Equal entries are not always repeated. Records with an inconclusive call do not appear. Where a call stands in place of a potency, no number is given. Activity calls are given as the source filed them. The call rests on the fitted dose curve; in most records, active means well fitted inhibition curve with a large enough effect; inconclusive means small, poorly fitted or top-dose-only effect; inactive means no such curve, though single readings can be large or run the other way.
Potency means the concentration at half of the fitted maximal effect.

This assay can be described thus: Primary qHTS for inhibitors of nuclear receptor binding SET domain protein 2 (NSD2) in an RCH-ACV wild type WT cells (2C) (AID 1645877). Further: nearly all actives have a fitted effect of over 70% in size. Conditions: RCH-ACV (leukaemia line) NSD2 WT (2C) viability, CellTiter-Glo, 72 h; series mostly up to 44.9 µM.
For `CN1N=C(C(N)=O)CCC1=O`, the Potency result was “inactive”.
In the case of `O=C(OCC1(COC(=O)c2cccnc2)CCCC(COC(=O)c2cccnc2)(COC(=O)c2cccnc2)C1O)c1cccnc1`, the Potency result is “inactive”.
Take `O=C(CCCl)NCCc1ccccc1`: the Potency entry is “inactive”.
In the case of `O=C(O)[C@H](O)[C@@H](O)[C@H](O[C@@H]1O[C@H](CO)[C@H](O)[C@H](O)[C@H]1O)[C@H](O)CO`, the Potency entry is “inactive”.
The result for `Oc1ccccc1` reads “inactive”.
The result for `CCN(CC)CCOc1ccc(/C(=C(\Cl)c2ccccc2)c2ccccc2)cc1` reads 11.9 µM (active) and 5.25 µM (active); that for `CSCC[C@H](NC(=O)[C@H](Cc1c[nH]c2ccccc12)NC(=O)CCNC(=O)OC(C)(C)C)C(=O)N[C@@H](CC(=O)O)C(=O)N[C@@H](Cc1ccccc1)C(N)=O`, “inactive”; that for `Cc1nc([N+](=O)[O-])cn1-c1ccc([N+](=O)[O-])cc1`, “inactive”.
The result for `O=C(c1cc(O)c(O)c(O)c1)c1ccc(O)c(O)c1O` reads 13.3 µM (active); that for `O=C1NCCN1CCN1CCC(c2cn(-c3ccc(F)cc3)c3ccc(Cl)cc23)CC1`, 2.11 µM (active); that for `COC(=O)[C@H]1[C@H]2C[C@@H]3c4[nH]c5cc(OC)ccc5c4CCN3C[C@H]2C[C@@H](OC(=O)/C=C/c2ccc(O)c(OC)c2)[C@@H]1OC`, 4.73 µM (active).
As for `COc1cc2c(cc1OC)CN(C(=O)[C@H](C)N[C@@H](CCc1ccccc1)C(=O)O)[C@H](C(=O)O)C2`, the Potency entry is “inactive”.
Consider `COc1ccccc1N1CCN(CC(O)COc2cc(OC)c(OC)c(OC)c2)CC1` (centres undefined), for which the Potency result was “inactive”.
As to `CCCc1ncc(C(=O)O)s1`, the Potency entry is “inactive”.
